# From PubChem BioAssay
# Only some compounds are listed: those with a hit (about 7.3% of all), similar ones and a draw of the others.
# SMN2 splice enh = increases expression of the SMN2 splice variant. 210,000 compounds, 2.8% hits. Potency, µM (top dose mostly 46.1 µM), without a hit: top-dose activity change, positive = activation, usual class: activators. HEK293 SMN2-luciferase splicing reporter, luminescence, 30-36 h. AID 1458; also: % of control where 0% means no effect; nearly all actives have a fitted effect of over 55% in size
#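 HEK293 cells carry an SMN2 […]–luciferase reporter in which exon 7 inclusion puts luciferase in frame. Cells were plated 10-12 h before compound addition, then incubated 30-36 h at 37C. ONE-Glo luminescence was read; sodium butyrate at 4.5 mM final served as control.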
# FLuc counter = counter-screen for miR-21 project: firefly luciferase inhibitors or activators | 360,000 compounds, 6.9% hits | Potency, µM (series often up to 57.5 µM), without a hit: at the highest dose activity change, negative = inhibition, most hits filed as inhibitors | AID 588342 | purified FLuc, Km substrates, luminescence inhibition | P08659;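 also: plate controls were vehicle for no effect and reference inhibitor for full effect; nearly all actives have a fitted effect of over 55% in size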
# Target sequence (P08659 whole entry, looked up): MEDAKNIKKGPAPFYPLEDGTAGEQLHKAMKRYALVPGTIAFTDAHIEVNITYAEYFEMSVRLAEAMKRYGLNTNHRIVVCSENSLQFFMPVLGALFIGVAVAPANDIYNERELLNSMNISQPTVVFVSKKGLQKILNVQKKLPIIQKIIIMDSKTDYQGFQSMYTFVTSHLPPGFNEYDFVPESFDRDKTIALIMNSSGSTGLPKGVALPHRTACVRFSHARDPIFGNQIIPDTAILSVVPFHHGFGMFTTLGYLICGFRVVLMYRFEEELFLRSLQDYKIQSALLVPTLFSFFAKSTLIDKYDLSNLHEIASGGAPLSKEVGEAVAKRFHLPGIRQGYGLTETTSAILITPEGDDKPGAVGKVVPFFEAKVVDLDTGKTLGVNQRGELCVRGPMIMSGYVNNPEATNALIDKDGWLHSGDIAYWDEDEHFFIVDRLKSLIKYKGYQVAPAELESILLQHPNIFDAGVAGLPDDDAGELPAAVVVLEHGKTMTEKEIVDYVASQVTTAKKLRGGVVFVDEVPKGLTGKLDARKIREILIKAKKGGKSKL
#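 Purified P. pyralis luciferase (10nM final) with 10uM D-luciferin and 10uM ATP (Km levels) in 50mM Tris acetate pH 7.5, 10mM Mg acetate, 0.01% Tween-20, 0.05% BSA; qHTS 6-point titration, ~60 µM downward; luminescence read.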
# ELG1 genotoxic = induces genotoxicity in HEK293T cells with luciferase-tagged ELG1; HEK293T ELG1-luciferase reporter, luminescence, 16 h; AID 504466; 330,000 compounds, 1.3% hits; Potency, µM (titrated, usually from 46 µM), inactives show top-dose activity change, positive = activation, actives largely listed as activators; also: % of control where 0% means no effect; nearly all actives have a fitted effect of over 60% in size
#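 Reporter readout depends on ELG1 protein level, which increases with genetic stress. After 16 hr compound exposure at 37 °C, luciferase activity was quantified using ONE-Glo.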
# KinaseGlo FLuc = blocks Kinase-Glo luciferase, a counter-screen artifact; Kinase-Glo luciferase, ATP luminescence, 8 min; Potency, µM (titrated, usually from 38.3 µM), inactives show at the highest dose activity change, negative = inhibition, most hits filed as inhibitors; 200,000 compounds, 0.28% hits; also: % is scaled to controls: 0 for no effect and ±100 for the full control effect; nearly all actives have a fitted effect of over 60% in size
#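 Light output from Kinase-Glo luciferase with luciferin and 10 uM ATP in 50 mM imidazole pH 7.2, KCl, MgCl2, Tween 20, BSA; compound pin-delivered, 8-min ambient incubation, then luminescence read.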
# Rab9 prom act = activators of Rab9 promoter. Huh7 Rab9 promoter-luciferase reporter, luminescence, 24 h. 320,000 compounds, 2.8% hits. Potency, µM (top dose mostly 9.22 µM), for the others: at the highest dose activation, negative = inhibition, usual class: activators; also: % of control where 0% means no effect; nearly all actives have a fitted effect of over 60% in size
#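 Huh7 cells stably carrying a Rab9 promoter-luciferase reporter, 1500 cells per well in OP-MEM I with 10% FBS, treated with compound 24 hours at 37C. Luciferase activity read by luminescence after 10 minutes with Amplite reagent.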
# NPC1 prom act = activates the NPC1 promoter; Potency, µM (highest dose often 9.22 µM), for inactives: at the highest dose activation, most hits filed as activators; AID 485313; 320,000 compounds, 2.4% hits; Huh7 NPC1 promoter luciferase reporter, 24 h; also: % of control where 0% means no effect; nearly all actives have a fitted effect of over 60% in size
#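 Luminescence read-out of NPC1 promoter-driven luciferase in stably transfected Huh7 cells; compounds delivered in DMSO and left 24 h at 37C, 5% CO2, qHTS titration format.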
# * hit, by the source's call; ? = inconclusive; . = no result given; ! = repeats disagree. Calls follow the shape of the dose curve; as a rule, active = well fitted curve in the direction sought with a large enough effect; inconclusive = small, poorly fitted or top-dose-only effect, or another doubt; inactive = no such curve, though single readings can be large; an effect the other way counts as inactive or inconclusive. Potency is read from the fitted curve at half-maximal effect.
SMILES,SMN2 splice enh,FLuc counter,ELG1 genotoxic,KinaseGlo FLuc,Rab9 prom act,NPC1 prom act
COc1cccc(C(=O)Nc2ccc3c(c2)CCCN3C(=O)c2cccs2)c1OC,.,9.5µM*,-5%,.,14%,5%
Cc1ccc(Cc2cnc(NC(=O)c3ccco3)s2)cc1,13µM*,0.85µM*,1.8µM*,-5%,0.63µM*,0.63µM*
O=C(CSc1nc2c(c(=O)[nH]1)CCC2)Nc1ccccc1C(F)(F)F,.,-9%,.,.,.,.
C/C(=C\C(=O)c1ccccc1)Nc1ccc2c(c1)OCO2,22µM*,3.8µM*,?,-3%,4µM*,2.8µM*
Cc1occc1C(=O)Nc1nnc(C(F)(F)F)s1,-29%,-21%,-5%,-22%,2%,1%
CC1CCc2c(sc(NC(=O)COC(=O)C3CCCO3)c2C#N)C1 (stereo not given),20%,?,17%,3%,22%,12%
O=C(Nc1ccon1)c1cc(-c2ccccc2)nc2ccccc12,-8%,-12%,-5%,1%,0%,0%
COc1ccc(Cl)cc1C(=O)Nc1ccc2c(c1)OCCO2,.,1.9µM*,?,.,26%,?
COCCN=c1scc(-c2ccco2)n1/N=C/c1ccc(O)c(O)c1O,7%,17µM*,9%,-2%,-5%,-4%
COc1ccc(NC(=O)n2nc(OC(=O)c3cccs3)cc2N)cc1,.,17µM*,?,.,13%,12%
COc1ccc(OC)c(N=CC2=C(O)CC(C)(C)CC2=O)c1,18%,-6%,4%,-4%,2%,1%
COc1ccc(Oc2cc(C)c3ccccc3n2)cc1,-17%,?,8%,0%,10%,0%
Cc1ccc(C)c(CN2C(=O)CSc3ccc(C(=O)N4CCCC4)cc32)c1,.,-1%,1%,.,-2%,-2%
O=C(CCC1CCCN(C(=O)c2ccc3c(c2)OCCO3)C1)NCc1ccccc1F (stereo not given),.,17µM*,?,.,2.8µM*,26%
COc1ccc(C(C)=O)cc1COc1ccc(F)cc1,-11%,6%,-2%,3%,-4%,-10%
O=C(NC(C(=O)c1ccccc1)N1CCOCC1)c1cccs1 (stereo not given),?,1%,14%,3%,24%,29%
Cc1ccc(NC(=O)Nc2ccc3c(c2)OCO3)c(OC(F)F)c1,.,4.8µM*,?,.,3.5µM*,2µM*
c1ccc2c(Nc3nc(N4CCOCC4)c4ccccc4n3)cccc2c1,-60%,?,-3%,2%,-4%,0%
Cc1cccc(-c2cc3nc(C)cc(C)n3n2)c1,.,6.7µM*,?,-9%,0.45µM*,0.4µM*
COc1cccc(NC(=O)c2ccc(NCCCN3CC(C)CC(C)C3)c([N+](=O)[O-])c2)c1 (stereo not given),-13%,-1%,4%,-1%,0%,-4%
O=C(N/N=C/c1cccc(F)c1)c1cc(-c2ccco2)nc2ccccc12,?,0.54µM*,8%,-1%,6%,1%
CC(C)C(=O)Nc1ccc(NC(=O)CCc2ccccc2)cn1,-4%,7%,1%,-4%,-6%,0%
C=C(C)C1CC=C(C)/C(=N/NC(=O)c2ccccc2[N+](=O)[O-])C1 (stereo not given),-33%,?,-7%,-2%,0%,-1%
CNC(=S)N1N=C(c2ccc(Br)cc2)CC1c1ccc(Br)cc1 (stereo not given),-5%,-1%,-2%,-1%,-3%,-3%
Cc1cc(NC(=O)CSc2nc(C)c(C)n2CC(C)C)no1,.,.,2%,.,.,.
SMILES,SMN2 splice enh,FLuc counter,ELG1 genotoxic,KinaseGlo FLuc,Rab9 prom act,NPC1 prom act
CCN(C(=O)CCS(=O)(=O)c1cc2c(cc1Cl)NC(=O)CO2)c1ccccc1,.,0%,1%,.,3%,1%
O=C(Nc1ccc(NC(=O)c2ccccc2F)cn1)c1ccco1,.,1.9µM*,?,.,0.56µM*,0.32µM*
CCCCC(=O)OCc1nc2ccccc2s1,10%,21µM*,9%,-4%,15%,-1%
COc1ccc(-c2nnn(CC(=O)OC3CCCCC3)n2)cc1OC,.,-10%,2%,.,-3%,0%
CC(=O)Oc1ccc2nc(-c3ccco3)oc(=O)c2c1,.,12µM*,-3%,.,0%,-3%
NC(=O)C1CCN(c2nc(-c3cccc(N)c3)cs2)CC1,.,?,?,.,2%,3%
O=C(O)c1cccc(NC(=O)c2cc(NC(=O)c3ccccc3)cc(NC(=O)c3ccccc3)c2)c1,.,?,6%,.,3%,0%
COc1ccc(OC)c(NC(=O)CSc2nc3ccccc3c(=O)n2CCC(=O)NC2CCCCC2)c1,.,-1%,.,.,.,.
COc1ccc(CNC(=O)c2ccc3ccccc3n2)cc1,.,27µM*,13%,.,15%,14%
Cc1cc(C)cc(NC(=S)NC2CC3CCCC(C2)N3CC(C)C)c1 (stereo not given),.,-3%,-1%,-4%,-2%,-5%
Cc1oc(C(C)(C)C)cc1C(=O)Nc1ccc2c(c1)OCO2,.,?,-2%,.,19%,22%
COc1ccc(-c2cc(C(=O)NC3CC3)c3ccccc3n2)cc1,.,21µM*,-1%,.,-1%,-4%
CCOc1ccc(NC(=S)c2ccc3ccccc3n2)cc1,.,?,15%,.,?,3.5µM*
O=C(/C=C/c1cccc([N+](=O)[O-])c1)N1CCOCC1,4%,0%,2%,0%,-5%,5%
Cc1ccc(C)c(N2CCN(C(=O)c3csc4ccccc34)CC2)c1,-14%,0%,-1%,-1%,0%,-2%
O=S(=O)(Nc1cccc(-c2ccc(N3CCOCC3)nn2)c1)c1cc(C(F)(F)F)ccc1Cl,.,5.4µM*,.,.,.,.
O=C(COc1ccccc1Cl)NCc1nc(-c2ccccc2)no1,.,1%,-1%,.,-1%,-4%
O=C(/C=C/c1ccc[nH]1)c1ccc(F)cc1,?,12µM*,?,-18%,1%,6%
O=C(N/N=C/c1ccccn1)c1cc(Br)ccc1O,.,15µM*,?,.,7%,-1%
O=C(CCC(=O)c1cccs1)Nc1ccc(N2CCCCC2)cc1,-6%,19µM*,13%,-2%,11%,11%
O=C(c1ccccc1)C1O[C@H]1c1ccccc1 (stereo not given in full),0%,.,.,0%,.,.
CCc1ccc(NC(=O)Nc2ccsc2C(=O)OC)cc1,.,0.34µM*,2.1µM*,.,?,17%
COc1ccccc1NS(=O)(=O)c1ccc(C(=O)N2CCCC(C(F)(F)F)C2)cc1 (stereo not given),.,1%,1%,.,2%,0%
C/C(=N\NC(=O)c1ccccc1)c1ccccc1F,5.6µM*,12µM*,5.8µM*,-22%,0.56µM*,1.4µM*
O=C(N/N=C/c1ccc(O)cc1O)c1cc(-c2ccccc2)n[nH]1,.,.,.,1%,.,.
CC1CCN(c2ccccc2NC(=O)c2cc([N+](=O)[O-])ccc2N2CCOCC2)CC1,.,-2%,-9%,.,-9%,-12%
